Rows were chosen to be rich in hits. Some 2.8% of all compounds tested hit in one or more screens of this group.
PP1 counter – PP1-alpha phosphatase inhibitors, primary screen, counter-screen for PP5 inhibitor project, biochemical, fluorescence, OMFP substrate, single point. 320,000 tested, 0.9% active. purified PP1alpha. AID 2235, 2010. inhibition, % at 6.7 µM. Serine/threonine-protein phosphatase PP1-alpha catalytic subunit (Homo sapiens), P62136;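 active means inhibition above the mean inhibition of all tested compounds plus 3 SD, computed separately for each screening campaign, cut at about 15% in these data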
PP5 primary – PP5 phosphatase inhibitors, primary screen, biochemical, fluorescence; purified PP5c, OMFP substrate fluorescence; AID 1987, 2009; inhibition, % at 6.7 µM; 320,000 tested, 0.18% active;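 active means inhibition above the campaign's mean inhibition across all tested compounds plus 3 SD, cut at about 9.5% in these data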;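 further: 0% = DMSO only and 100% = 100 µM cantharidin control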
Granule exo inh – LAMP-1 surface exposure blockers, TALL-104 cells – cell-based, flow cytometry, MLPCN library, primary screen; inhibition, % at 10 µM; TALL-104 LAMP-1 surface exposure; cells stimulated with thapsigargin and PMA; 360,000 tested, 0.66% active; AID 651702, 2012;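 active means inhibition above about 55%, limit read from the data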
SKKanGAS inh – S. pyogenes SKKanGAS growth inhibitors in kanamycin, primary screen, streptokinase expression inhibitor project, SKKanGAS strain, BacTiter-Glo luminescence. 6 h. inhibition, % at 7.5 µM. 300,000 tested, 1.3% active;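 active means mean replicate score, as percent of positive control median, at least 50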;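 further: strain carries kanamycin resistance gene driven by streptokinase promoter and grows in 40 µg/ml kanamycin; loss of luminescence reflects streptokinase promoter inhibition or plain growth inhibition; 0% = median of DMSO wells and 100% = positive control at its reference dose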
IDE cell inh – human IDE inhibitors in live cells, primary screen, fluorescence polarization, HEK cells, FAbetaB substrate; FAbetaB cleavage; inhibition, % at 5.59 µM; 320,000 tested, 0.41% active;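 active means percent inhibition above the average of all tested compounds plus 3 SD, set per screening campaign, cut at about 16% in these data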;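 further: IDE supplied by intact live HEK cells; FP after avidin binding of uncleaved biotin substrate so inhibition keeps polarization high; 0% = DMSO wells and 100% = 60 µM reference IDE inhibitor Ii1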
Target sequence (P14735 whole entry, looked up): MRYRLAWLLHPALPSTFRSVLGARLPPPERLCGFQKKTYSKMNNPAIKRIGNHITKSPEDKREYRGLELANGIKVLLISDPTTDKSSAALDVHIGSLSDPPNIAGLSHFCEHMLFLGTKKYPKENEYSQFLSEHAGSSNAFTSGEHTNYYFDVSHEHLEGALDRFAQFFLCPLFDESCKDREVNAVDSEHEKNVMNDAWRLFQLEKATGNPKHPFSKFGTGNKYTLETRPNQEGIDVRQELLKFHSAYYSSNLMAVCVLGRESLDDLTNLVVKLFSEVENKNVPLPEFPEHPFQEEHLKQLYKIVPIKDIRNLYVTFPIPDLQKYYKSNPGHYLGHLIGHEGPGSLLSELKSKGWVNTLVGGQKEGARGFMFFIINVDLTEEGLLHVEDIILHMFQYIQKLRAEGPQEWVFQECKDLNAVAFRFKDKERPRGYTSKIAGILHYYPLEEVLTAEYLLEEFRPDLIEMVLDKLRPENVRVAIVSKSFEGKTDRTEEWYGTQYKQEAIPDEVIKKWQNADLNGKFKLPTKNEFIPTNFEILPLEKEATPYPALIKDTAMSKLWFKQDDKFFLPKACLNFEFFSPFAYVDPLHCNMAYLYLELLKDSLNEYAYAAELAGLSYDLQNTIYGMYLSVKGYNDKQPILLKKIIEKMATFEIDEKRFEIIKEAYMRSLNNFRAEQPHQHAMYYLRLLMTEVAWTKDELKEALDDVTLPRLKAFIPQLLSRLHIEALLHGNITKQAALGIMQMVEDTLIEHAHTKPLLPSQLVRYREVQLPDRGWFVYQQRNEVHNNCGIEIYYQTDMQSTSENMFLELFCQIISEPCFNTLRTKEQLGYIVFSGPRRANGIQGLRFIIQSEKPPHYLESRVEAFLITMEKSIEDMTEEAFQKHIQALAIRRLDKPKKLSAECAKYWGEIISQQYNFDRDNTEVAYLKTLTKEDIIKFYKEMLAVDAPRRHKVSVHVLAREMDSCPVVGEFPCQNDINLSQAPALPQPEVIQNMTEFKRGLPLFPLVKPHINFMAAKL
IDE cell activ – human IDE activators in live cells, primary screen, fluorescence polarization, HEK cells, FAbeta-B substrate | activation, % at 5.96 µM | Insulin-degrading enzyme (Homo sapiens), P14735 | AID 493087, 2011 | FAbeta-B cleavage; 0% vehicle, 100% cell-free pure enzyme wells | 340,000 tested, 0.073% active;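 active means activation above the mean of all tested compounds plus 3 SD, set per screening campaign, cut at about 17% in these data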
PP5 inh confirm – PP5 phosphatase inhibitors, confirmation, biochemical, fluorescence, human. shares compounds with PP5 primary. Purified PP5, fluorogenic phosphatase substrate. inhibition, % at 6.7 µM. 460 tested, 22% active. AID 2331, 2010; in the data active means inhibition above about 9.5%
PP1 inh counter – PP1 phosphatase inhibitors, counter-screen for PP5 inhibitor project, biochemical, fluorescence, triplicate | shares compounds with PP5 primary | PP1 enzyme, fluorescent phosphatase substrate | inhibition, % at 6.7 µM | 460 tested, 4% active; in the data active means inhibition above about 16%
* hit, by the source's call.

What do the screens show for `COC(=O)c1c(NC(=O)COC(=O)CNC(=O)c2cccc(OC(F)F)c2)sc(C)c1C`?
Granule exo inh: -2

Results for CC(C)C[C@H]1CN=C(Nc2ccccc2)N1CCCCc1ccccc1 ?
PP1 counter: 4; PP5 primary: 46*; Granule exo inh: -3; SKKanGAS inh: 1; IDE cell inh: 3; IDE cell activ: -2; PP5 inh confirm: -4; PP1 inh counter: -7

What do the screens show for `NC(=O)c1ccc(C(F)(F)F)n(Cc2ccc(Cl)cc2)c1=O`?
PP1 counter: 6; PP5 primary: 9.9*; Granule exo inh: -1; SKKanGAS inh: 2; IDE cell inh: 11; IDE cell activ: -1; PP5 inh confirm: 1; PP1 inh counter: 2

How did CC1(C)C=Cc2c(ccc3c2OC[C@H](c2ccc(O)cc2O)C3)O1 do in these assays?
PP1 counter: 4; PP5 primary: 9.6*; Granule exo inh: -4; IDE cell inh: -4; IDE cell activ: 18*; PP5 inh confirm: 8; PP1 inh counter: 5

How did CN(C)C(CNc1ccc(S(C)(=O)=O)cc1[N+](=O)[O-])c1ccccc1 (stereo not given) do in these assays?
PP1 counter: 0; PP5 primary: 0; Granule exo inh: -10; SKKanGAS inh: 4; IDE cell inh: -5; IDE cell activ: 1

What do the screens show for `C[C@@H]1CN([C@@H](C)CO)C(=O)c2cc(NS(C)(=O)=O)ccc2O[C@@H]1CN(C)S(=O)(=O)c1ccccc1`?
Granule exo inh: -2; IDE cell inh: -7; IDE cell activ: -1

What do the screens show for `C=CCn1c2ccccc2c2nnc(SCCN3CCCCC3)nc21`?
PP1 counter: 3; PP5 primary: 4; Granule exo inh: 18; SKKanGAS inh: -3; IDE cell inh: 4; IDE cell activ: 0

Results for CCC(=O)N[C@@H]1C=C[C@@H](CC(=O)NCc2ccccc2F)O[C@@H]1CO ?
Granule exo inh: 2

Results for CC1c2cc3c(cc2CCN1C(=O)c1cccc(F)c1)OCCCO3 (stereo not given) ?
PP1 counter: -1; PP5 primary: -1; Granule exo inh: 0; SKKanGAS inh: -6; IDE cell inh: 7; IDE cell activ: -17

How did C=CCN1C=C2C(=O)C(C)(OC(=O)CCC(=O)OC)C(=O)C(Br)=C2C=C1c1ccc(OC)cc1 (stereo not given) do in these assays?
PP1 counter: 7; PP5 primary: 12*; Granule exo inh: 2; SKKanGAS inh: 4; IDE cell inh: -4; IDE cell activ: 5; PP5 inh confirm: 38*; PP1 inh counter: 18*

Results for Cc1ccc(-c2ccc(/C=C3\SC(N4CCOCC4)=NC3=O)o2)cc1 ?
PP1 counter: 4; PP5 primary: 2; Granule exo inh: 60*; SKKanGAS inh: 13; IDE cell inh: 6; IDE cell activ: -5

How did COc1cc(OC)c(C2C(C(=O)Nc3ccc(C)cc3C)=C(C)Nc3ncnn32)cc1OC (stereo not given) do in these assays?
PP1 counter: 2; PP5 primary: 15*; Granule exo inh: 0; SKKanGAS inh: -12; IDE cell inh: 4; IDE cell activ: 0; PP5 inh confirm: -3; PP1 inh counter: -3

Results for O=S(=O)(c1ccccc1)c1nc(Nc2cccc(O)c2)sc1Cl ?
PP1 counter: 4; PP5 primary: 5; Granule exo inh: 2; SKKanGAS inh: 15; IDE cell inh: -2; IDE cell activ: 0

Bioassay records deposited in PubChem BioAssay by several laboratories.
